Source: PubChem BioAssay
IL1B secr inh: blocks inflammasome-driven IL-1 beta release | THP-1 LPS/ATP IL-1B secretion, AlphaLISA, 16 h; hits give low values | activity change, % at 57.5 µM | 4.7% of 360,000 active; in the data active = activity change below about -50%; inconclusive = mostly about -30% to -49%
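THP-1 cells pretreated 1 hr with compounds (up to 57.5 uM final), then stimulated with LPS (250 ng/mL final) plus ATP (1.25 mM final); secreted IL-1B measured by AlphaLISA after 16 hr, decreased signal indicating inhibition.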
DT40 TDP1 no CPT: qHTS for Inhibitors of human tyrosyl-DNA phosphodiesterase 1 (TDP1): qHTS in cells in absence of CPT; AID 686978, 2013; DT40 Tdp1-/- hTDP1 cells, no CPT, ATP luminescence, 48 h; 15% of 420,000 active; Potency, µM (series often up to 46.2 µM), most hits filed as inhibitors; note: nearly all actives have a fitted effect of over 55% in size
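Compound effects on proliferation are scored in DT40 Tdp1-/-;hTDP1 cells in the absence of CPT. ATP levels (CellTiter-Glo luminescence) are recorded after a ≥48 hr, 37 °C incubation.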
HT1080 IDH1KD tx: kills HT-1080 cells with IDH1 knockdown. HT-1080 IDH1 knockdown viability, ATP luminescence, 48 h. Potency, µM (series often up to 46.1 µM), usual class: cytotoxic. 2% of 360,000 active. AID 686971
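% activity derives from luminescence (CellTiter-Glo), normalised to DMSO and no-cell wells. HT-1080-IDH1KD cells, 750/well, had 48 h compound exposure at 37 °C.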
ELG1 repair inh: ELG1-dependent DNA repair inhibition; HEK293T ELG1-luciferase reporter, luminescence, 16 h; DNA damage induced by 5-fluorouridine; Potency, µM (series often up to 46.1 µM), actives largely listed as inhibitors; 2.3% of 330,000 active; AID 504467; note: nearly all actives have a fitted effect of over 55% in size
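HEK293T cells expressing luciferase-tagged ELG1 (2,000/well) received 5-Fluorouridine plus compound or DMSO for 16 hr at 37 °C. Luciferase was read by ONE-Glo luminescence after 30 min at room temperature.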
HT1080NT lethal: kills 2HG-producing HT-1080-NT fibrosarcoma cells; HT-1080-NT fibrosarcoma viability, CellTiter-Glo ATP luminescence, 48 h; Potency, µM (top dose mostly 46.1 µM), hits mostly cytotoxic; 1.6% of 360,000 active; AID 686970;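 note: NT is the 2HG producing partner of a matched IDH1 knockdown line; nearly all actives have a fitted effect of over 55% in size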
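Fibrosarcoma NT cells, 750 per well in 5% FBS RPMI, were exposed to compound for 48 hours. Viability: CellTiter-Glo luminescence.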
TDP1 cell CPT: DT40-hTDP1 cell growth loss with CPT. 12% of 420,000 active. AID 686979. Potency, µM (series often up to 46.2 µM), usual class: inhibitors. chicken DT40 Tdp1-/-;hTDP1 cells + 20 nM CPT, ATP luminescence, 48 h; note: nearly all actives have a fitted effect of over 55% in size
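Chicken DT40 Tdp1-/- cells stably complemented with human TDP1 were seeded at 400 cells/well in medium containing 20 nM camptothecin, exposed to pin-transferred compounds, and grown at 37 °C for at least 48 hr. Viability was read as ATP luminescence.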
Numbers stand for hits; – = inactive; ? = inconclusive; · = no result given. A selection: hits, their analogues and other compounds. The true share with any hit is near 19%. Unless noted, calls come from the whole dose curve; as a rule, active = well fitted curve in the direction sought with a large enough effect; inconclusive = small, poorly fitted or top-dose-only effect, or another doubt; inactive = no such curve, though single readings can be large; an effect the other way counts as inactive or inconclusive.

SMILES | IL1B secr inh | DT40 TDP1 no CPT | HT1080 IDH1KD tx | ELG1 repair inh | HT1080NT lethal | TDP1 cell CPT
Cc1cnc(C(=O)NCc2c(C)ncc3c2CCN(C(=O)/C=C/c2cccs2)C3)cn1 | · | – | · | · | · | 0.0046µM
Cc1noc(C)c1NC(=O)Nc1ccc2c(c1)C(=O)N([C@H](C)CO)C[C@H](C)[C@@H](CN(C)S(=O)(=O)c1ccc(Cl)cc1)OCCCC[C@@H](C)O2 | – | ? | – | · | – | ?
CCc1nn2c(=O)c(S(=O)(=O)Nc3ccc(C)c(C)c3)c(C)nc2s1 | · | 23µM | · | · | · | ?
CC1COC(Cn2c3ccccc3c3ccccc32)O1 (stereo unspecified) | – | 18µM | ? | – | ? | ?
CCOC(=O)c1c(O)c2cc(Cl)ccc2n(CC)c1=O | · | – | – | – | – | –
Cc1ccc(NC(=O)c2nc(SCc3ccccc3F)ncc2Cl)cc1 | · | – | · | · | · | –
COc1ccc(C(=O)COc2ccc3c(C)cc(=O)oc3c2)cc1 | – | ? | – | – | – | –
CC(=O)c1cc2c(cc1NS(=O)(=O)c1ccccc1)OCO2 | – | – | – | ? | ? | –
COC(=O)/C=C1\SC(=NC(=O)c2ccc(-c3ccccc3)cc2)NC1=O | – | – | – | ? | – | ?
COc1ccccc1NC(=O)CSc1nc2sc(C)c(C)c2c(=O)n1C | – | 13µM | – | 14.6µM | – | 20.6µM
O=C(CN1CCN(Cc2ccccc2)CC1)N1CCCc2c1c(=O)oc1ccc(O)cc21 | – | ? | ? | – | ? | 23µM
[C-]#[N+]c1cc(-c2ccncc2)c(C)[nH]c1=O | · | – | · | · | · | –
CCN(CC)S(=O)(=O)c1ccc(N/N=C(\C)c2cccnc2)nc1 | -50.9 | – | – | – | – | –
CC1Nc2ncnc(N3CCN(c4ccccc4)CC3)c2N(Cc2ccccc2)C1=O (stereo unspecified) | – | 16µM | – | – | – | ?
CCC(C)[C@H]1CN=C(N)N1CCc1cc(C(F)(F)F)cc(C(F)(F)F)c1 (stereo partly specified) | ? | 4.6µM | – | ? | – | 3.3µM
COC(=O)c1cc(S(=O)(=O)N(Cc2ccccc2)C(C)(C)C)c[nH]1 | – | 16µM | 23µM | – | ? | 18µM
COc1ccccc1N1CCN(C(=O)c2c(-c3ccccc3Cl)noc2C)CC1 | – | 20.6µM | ? | ? | ? | ?
C[C@@H]1CN([C@@H](C)CO)S(=O)(=O)c2ccc(Br)cc2O[C@H]1CN(C)C(=O)Nc1ccc2c(c1)OCO2 | – | ? | – | · | – | ?
Cn1cnnc1SCc1ccc(C(=O)N/N=C(/CCC(=O)O)c2ccc(C(C)(C)C)cc2)cc1 | – | – | – | · | – | –
CCOc1ccc(-c2cc(C(=O)O)c3ccccc3n2)c(OCC)c1 | – | – | 7.1µM | ? | 14µM | –
Cc1ccc(CN2CCN(/N=C/c3cccn3C)CC2)c(C)c1 | – | 23µM | – | ? | – | 23µM
CC(=O)c1cccc(NC(=O)c2ccc3c(=O)n4c(nc3c2)CCCCC4)c1 | – | ? | – | – | – | ?
CN1CCN(CCCNC(=S)Nc2ccc(F)c(Cl)c2)CC1 | ? | – | – | – | – | –
COc1ccc(C(=O)NCc2nnc(SC)n2Cc2ccccc2)cc1 | – | – | – | – | – | –
COc1ccc(C2CC(=O)Oc3cc(C)c(Cl)c(C)c32)cc1 (stereo unspecified) | – | ? | ? | ? | – | ?
Cc1ccc(S(=O)(=O)N2C[C@]3(O)C[C@@H]4C(=O)N(c5ccccc5)C(=O)[C@@H]4C[C@]3(OC(=O)Nc3c(C)noc3C)C2)cc1 | – | – | – | · | – | –
CCc1ccc(OCCOCCN2CCN(C)CC2)cc1 | – | ? | – | – | – | –
